hcDAF-12 act: H. contortus DAF-12 activation, primary screen | HEK293 hcDAF-12 lit1-tk-luc reporter, luminescence; 0% DMSO, 100% Δ7-dafachronic acid | activation, % at 6.8 µM | 370,000 compounds, 1.4% hits | AID 652067;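 active = activation above the mean of all tested compounds plus 3 SD, cut at about 5.5% in these data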
ssDAF12 agonist: activates DAF-12 receptor from parasite S. stercoralis. 370,000 compounds, 1% hits. activation, % at 6.8 µM. HEK293 ssDAF-12/GRIP1 lit1-tk-luc reporter, luminescence; % of 3 µM dafachronic acid response;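 active = activation above the mean over all tested compounds plus 3 SD, cut at about 0.9% in these data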
hgDAF-12 ag: agonists of H. glycines DAF-12 nuclear receptor; HEK293 GAL4-hgDAF12 UAS-luciferase reporter, agonist luminescence; normalized to butyrate control; activation, % at 6.8 µM; 370,000 compounds, 1.8% hits;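 active = activation above a cutoff set at the mean of all screened compounds plus 3 SD, cut at about 10% in these data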
APP 5'UTR act: activates APP 5'UTR luciferase reporter. SH-SY5Y APP 5'UTR luciferase reporter, luminescence; zero percent = DMSO vehicle wells. activation, % at 2 µM. 190,000 compounds, 1% hits;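 active = activation above a set limit, based on mean plus 3 SD of controls, cut at about 140% in these data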
NF-kB expr up: NF-kB expression increase, human neuronal cells | NF-kB reporter expression; hits give high values | fold change at 12.5 µM | 190,000 compounds, 1.6% hits | AID 1239; in the data active = fold change above about 3.3
hgDAF12 ag: hgDAF-12 agonism, confirmation assay. shares compounds with hgDAF-12 ag. HEK293 GAL4-hgDAF12 luciferase reporter, agonist mode; percent of butyrate response. activation, % at 6.8 µM. 3,300 compounds, 80% hits;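 active = mean activation over triplicate wells above the hit cutoff derived from the earlier primary screen, cut at about 11% in these data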
LXRb DAF12 ctr: LXR-beta agonism as DAF-12 counter-screen | activation, % at 6.8 µM | HEK293 Gal4-LXR luciferase reporter, 24 h | 3,300 tested, under 10 active | shares compounds with hgDAF-12 ag;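 active = mean activation of the triplicate above a set limit carried over from the primary screen, none filed active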
Target sequence (P55055 whole entry, looked up, the tested form may be a part): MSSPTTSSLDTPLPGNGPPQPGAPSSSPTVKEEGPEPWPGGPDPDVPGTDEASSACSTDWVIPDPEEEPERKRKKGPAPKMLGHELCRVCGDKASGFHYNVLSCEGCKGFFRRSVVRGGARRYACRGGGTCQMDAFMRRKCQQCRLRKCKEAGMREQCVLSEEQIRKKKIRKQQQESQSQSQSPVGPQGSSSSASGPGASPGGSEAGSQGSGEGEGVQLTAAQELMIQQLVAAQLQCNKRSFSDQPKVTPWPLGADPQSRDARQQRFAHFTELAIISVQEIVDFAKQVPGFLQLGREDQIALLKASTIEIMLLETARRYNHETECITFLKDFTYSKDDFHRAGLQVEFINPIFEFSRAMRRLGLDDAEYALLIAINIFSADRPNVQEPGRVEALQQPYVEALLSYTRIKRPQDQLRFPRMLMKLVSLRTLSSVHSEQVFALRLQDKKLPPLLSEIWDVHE
A number is an active result; i = inactive; nt = no result shown. An excerpt weighted towards active compounds, which were near 3.4% of everything screened.

SMILES | hcDAF-12 act | ssDAF12 agonist | hgDAF-12 ag | APP 5'UTR act | NF-kB expr up | hgDAF12 ag | LXRb DAF12 ctr
Oc1ccc(C=Nc2ccc3ncccc3c2)c(O)c1 | nt | nt | nt | i | i | nt | nt
O=C(Nc1ccc(F)c(Cl)c1)c1cc(C2CCCN(C(=O)C3CC3)C2)on1 (configuration not stated) | i | i | 15 | nt | nt | i | i
CS(=O)(=O)c1ccc2nc(NC(=O)Nc3ccccc3F)sc2c1 | i | i | 15 | nt | nt | 27 | i
O=C(OCC(=O)N1CCOCC1)c1ccccc1Cc1ccccc1 | 6.3 | i | 17 | i | 5.5 | 18 | i
CCC/C=N/NC(=O)c1cccc(Br)c1 | i | i | 14.4 | i | i | i | i
CCOC(=O)c1cc(-c2csc(N/N=C/c3ccccc3Cl)n2)on1 | i | i | i | nt | nt | nt | nt
c1ccc(CSc2ccc(-c3ccccn3)nn2)nc1 | i | i | 16 | i | i | i | i
CCCCN(C(=O)c1cccc(S(=O)(=O)N2CCN(C)CC2)c1)c1c(N)n(CCCC)c(=O)[nH]c1=O | i | i | i | nt | nt | nt | nt
Cc1ccc2nc(-c3ccc(NS(=O)(=O)c4c(C)n(C)c(=O)n(C)c4=O)cc3)sc2c1 | i | i | 20 | nt | nt | 17 | i
COc1ccc(C(=O)COC(=O)CNC(=O)c2cc(OC)cc(OC)c2)cc1 | i | i | i | i | i | nt | nt
C#CCN1C(=O)S/C(=C/c2cc(C)n(CC)c2C)C1=O | i | i | 18 | i | i | 20 | i
O=C(Nc1ccc(F)cc1)N[C@@H]1C[C@@H]2O[C@H](CO)CC[C@@H]2O[C@@H]1CCc1ccc(C2=CCCC2)cc1 | i | i | i | nt | nt | nt | nt
COc1ccc(-c2cc(C(=O)N=Nc3c(O)[nH]c4ccccc34)[nH]n2)cc1 | i | i | i | nt | nt | nt | nt
COc1ccc(C(=O)OCC(=O)c2cc(OC)ccc2OC)c(OC)c1 | i | i | i | i | i | nt | nt
Cc1nc2cc(C(=O)O)ccc2s1 | i | i | 14.9 | i | i | 16.5 | i
O=c1[nH]c(CSc2ccccn2)nc2ccccc12 | i | i | 18 | i | i | 14 | i
N#Cc1cccc(NC(=O)OC2CCC23CCC(c2ccccc2)CC3)c1 (configuration not stated) | i | i | i | nt | nt | nt | nt
COc1cccc(CCNC(=O)CCc2nc(-c3ccccc3F)no2)c1 | i | i | i | nt | nt | nt | nt
CCn1ncc(/C=C/C(=O)c2ccccc2)c1C | i | i | 16.8 | 197.5 | i | 12.5 | i
Cc1ccc(-c2cnc3c(Cl)c(C)nn3c2)cc1 | i | i | 24 | 244 | 6.5 | 18 | i
Cc1ccc(NC(=O)c2cc(-c3cccc(O)c3)on2)cc1C | i | 1.0 | 14 | i | i | 14 | i
Cc1ccc(-c2nc3ccccc3s2)cc1S(=O)(=O)N1CCCC1 | nt | nt | nt | i | i | nt | nt
O=C(Nc1ccc(OC(F)F)c(Cl)c1)c1ccccn1 | i | 1.4 | 13.7 | 138.9 | 9.44 | 16.9 | i
CC(C)C(=O)N1CCC1(C)C(=O)Nc1cc(-c2ccccc2)nn1C (configuration not stated) | i | i | i | nt | nt | nt | nt
CCOc1ccc2oc(C(=O)Nc3nccs3)c(C)c2c1 | 5.9 | i | 14 | nt | nt | 21 | i
SMILES | hcDAF-12 act | ssDAF12 agonist | hgDAF-12 ag | APP 5'UTR act | NF-kB expr up | hgDAF12 ag | LXRb DAF12 ctr
COC(=O)[C@]12C[C@H](CC(=O)N3CCSCC3)C(=O)N(CCC3=CCCCC3)C1=C[C@H](C(C)C)O[C@@H]2C1CC1 | i | i | i | nt | nt | nt | nt
O=C(O)c1ccc(NC(=O)C2C3CCC(O3)C2C(=O)O)cc1 (configuration not stated) | 6.0 | 1.4 | 14 | nt | nt | i | i
CC(=O)Nc1cccc(-c2csc(Nc3ncccn3)n2)c1 | i | 1.1 | 19 | 135 | i | 16 | i
CCC(C)N(c1nc(C)nc2c1nnn2Cc1ccccc1)C(C)CC (configuration not stated) | i | i | i | nt | nt | nt | nt
CN(C)S(=O)(=O)Oc1ccc(C(=O)Nc2ccc([N+](=O)[O-])cc2)cc1 | i | i | i | i | i | nt | nt
O=C(Nc1ccc2oc(-c3ccccc3F)nc2c1)c1ccccc1F | i | i | i | nt | nt | nt | nt
Cc1sc(NC(=O)c2ccccc2)c(C#N)c1-c1ccccc1 | i | i | 16 | 138 | 4.9 | 12 | i
Cc1nc2cc(NC(=O)NCc3ccc4c(c3)OCO4)ccc2o1 | i | i | i | i | i | nt | nt
Cc1csc(NC(=O)c2ccccc2[N+](=O)[O-])n1 | i | i | i | i | i | nt | nt
O=c1[nH]c(=O)n(C2CC(O)C(CO)O2)cc1I (configuration not stated) | i | i | 14.9 | nt | nt | 16.1 | i
Cc1ccccc1S(=O)(=O)Nc1nc2ccccc2nc1N1CCc2ccccc2C1 | i | i | 14 | i | i | i | i
CN1C(=O)c2cc(NC(=O)Nc3ccccc3F)ccc2OC[C@H]2O[C@@H](CC(=O)NCc3ccc(-c4ccccc4)cc3)CC[C@@H]21 | i | i | i | nt | nt | nt | nt
Cc1nc(C)c(-c2csc(Nc3cccc(O)c3)n2)s1 | i | i | 22.6 | 165.7 | 4.32 | 13.5 | i
COc1ccc(C(=O)O/N=C(\N)c2ccc(Cl)cc2)cc1 | i | i | i | nt | nt | nt | nt
CCc1nnn2c1Cn1c3ccccc3c(=O)n1[C@@H](C(C)C)C2 | i | i | i | nt | nt | nt | nt
COc1ccc(NC(=O)c2cc3ccccc3cc2O)cc1 | i | i | 15 | nt | nt | 16 | i
CCc1c2c3n4c1CCC[C@@H]4C[C@@H]3O[Si](C(C)C)(C(C)C)OC(C)C2=O (some centres not stated) | i | i | i | nt | nt | nt | nt
O=C(N/N=C/C=N/NC(=O)c1ccco1)c1ccco1 | i | i | i | nt | nt | nt | nt
O=C(c1ccc([N+](=O)[O-])o1)N1CCc2ccccc21 | i | i | i | nt | nt | nt | nt
O=C(Nc1ccc(C(O)(C(F)(F)F)C(F)(F)F)cc1)c1ccc(Cl)cc1 | i | i | 14.4 | nt | nt | i | i
CC(C)(C)OC(=O)NCc1ccccc1/C=C/S(=O)(=O)NCc1ccc(F)cc1 | i | i | i | nt | nt | nt | nt
COc1ccc(C(=O)NN/C(=N/S(=O)(=O)c2ccc(C)cc2)c2ccccc2)cc1 | i | 0.9 | 14 | nt | nt | 19 | i
CC(C)(C)c1ccc(-c2nnc(SCC(=O)Nc3ccc(S(=O)(=O)Nc4nccs4)cc3)n2Cc2ccco2)cc1 | i | i | i | nt | nt | nt | nt
CC(=O)c1ccc(OCc2cc(C(=O)N3CCN(c4ccccc4)CC3C)no2)cc1 (configuration not stated) | 6.1 | i | 21 | nt | nt | 18 | i
COC(=O)C1CN(Cc2ccccc2)CCS(=O)(=O)N1Cc1ccc(C(F)(F)F)cc1 (configuration not stated) | i | i | i | nt | nt | nt | nt
SMILES | hcDAF-12 act | ssDAF12 agonist | hgDAF-12 ag | APP 5'UTR act | NF-kB expr up | hgDAF12 ag | LXRb DAF12 ctr
CCCCOc1ccc(C(=O)Nc2ccc(SC(F)F)cc2)cc1OC | i | i | i | i | i | nt | nt
Cc1cccc(CC(C)NC(=O)c2cc(COc3ccc(C)c(C)c3)on2)n1 (configuration not stated) | i | i | i | nt | nt | nt | nt
CCc1ccc(-c2cc(N)n(-c3ccccc3)n2)cc1 | i | i | 17.2 | 241.8 | 10.6 | 18.3 | i
O=C(/C(C=Nc1cc2c(oc1=O)CCCC2=O)=C(\O)c1ccccc1)c1ccccc1 | i | i | 14 | i | i | i | i
CNS(=O)(=O)c1ccc(NC(=O)c2ccccn2)cc1 | i | i | 14 | i | i | i | i
O=C(COCc1ccccc1)NC1CCCCN(Cc2cccc(Cl)c2)C1=O (configuration not stated) | i | i | i | nt | nt | nt | nt
Cc1c(P(=O)(c2ccccc2)c2ccccc2)c2ccccc2n1C | i | i | i | nt | nt | nt | nt
COc1ccc(NC(=O)c2ccc(OC(F)F)cc2)cc1Cl | i | 1.4 | 16.6 | i | 4.37 | 12.2 | i
Cc1cnc(NC(=O)C2CCCO2)s1 (configuration not stated) | i | i | 15 | i | i | i | i

Source: PubChem (several laboratories)
